Measurements reported in PubChem BioAssay AID1159580 (chemical genetic matrix, 2015).
Values joined by “and” are separate entries in the source; they are usually repeats but may differ in a detail not shown here. Equal values may be shown once. Screen size: about 5,500 compounds; about 2,000 (36%) were called active. Another 18% or so got no clear call; they are omitted. No stated cut-off is given here; in the data, active means normalized growth mostly below about 0.91 (no sharp cut-off); inconclusive means no clear call, values can overlap the other calls; inactive means mostly above about 0.92. The list shows a part of the results.

Assay: chemical genetic growth profiling, strain panel (AID 1159580);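 further: tested at 20 µM; growth read once vehicle control cultures reached saturation at 30 °C; 1 = growth at the plate median or of vehicle wells; lower values mean less growth of the strain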
Conditions: S. cerevisiae deletion strains, growth OD

Measured: normalized growth

Cc1onc(-c2ccccc2)c1C(=O)NC1C(=O)N2[C@@H]1SC(C)(C)[C@@H]2C(=O)O (some centres not stated)
inactive: locus YAL013W, strain DEP1, active compounds read low 1.01 | locus YAL021C, strain ccr4, active compounds read low 1.02 | locus YAL026C, strain drs2, active compounds read low 1.01 | locus YAL030W, strain snc1, active compounds read low 1.02 | locus YBL061C, strain skt5, active compounds read low 1.02 | locus YBR009C, strain hhf1, active compounds read low 1.02 | locus YBR021W, strain FUR4, active compounds read low 0.99 | locus YBR023C, strain chs3, active compounds read low 1.02 | locus YBR171W, strain sec66, active compounds read low 1.02 | locus YBR229C, strain ROT2, active compounds read low 1 | locus YBR231C, strain swc5, active compounds read low 1.01 | locus YBR279W, strain paf1, active compounds read low 1.01 | locus YCL011C, strain gbp2, active compounds read low 1.03 | locus YCL016C, strain dcc1, active compounds read low 1.06 | locus YCL029C, strain bik1, active compounds read low 1.02 | locus YCL061C, strain MRC1, active compounds read low 1.02 | locus YCL069W, strain vba3, active compounds read low 1.02 | locus YCR088W, strain abp1, active compounds read low 1.02 | locus YDL005C, strain med2, active compounds read low 1.01 | locus YDL035C, strain GPR1, active compounds read low 1 | locus YDL040C, strain nat1, active compounds read low 1.01 | locus YDL074C, strain BRE1, active compounds read low 1.03 | locus YDL101C, strain DUN1, active compounds read low 1.02 | locus YDL134C, strain PPH21, active compounds read low 1 | locus YDL185W, strain tfp1, active compounds read low 1.01 | locus YDL192W, strain arf1, active compounds read low 1.01 | locus YDR001C, strain nth1, active compounds read low 1.01 | locus YDR069C, strain doa4, active compounds read low 1.01 | locus YDR101C, strain arx1, active compounds read low 1.01 | locus YDR137W, strain rgp1, active compounds read low 1.04 | locus YDR150W, strain NUM1, active compounds read low 1.01 | locus YDR159W, strain sac3, active compounds read low 1 | locus YDR162C, strain NBP2, active compounds read low 1.01 | locus YDR195W, strain ref2 0.996 | locus YDR297W, strain sur2, active compounds read low 1.01 | locus YDR318W, strain mcm21, active compounds read low 1.01 | locus YDR334W, strain swr1, active compounds read low 1.02 | locus YDR335W, strain msn5, active compounds read low 1.02 | locus YDR388W, active compounds read low 1.01 | locus YDR392W, strain spt3, active compounds read low 0.959 | locus YDR502C, strain sam2, active compounds read low 1.01 | locus YEL003W, strain gim4, active compounds read low 0.988 | locus YEL037C, strain rad23, active compounds read low 1.01 | locus YEL061C, strain CIN8 (second series), active compounds read low 1 | locus YEL061C, strain CIN8, active compounds read low 1.01 | locus YER015W, strain faa2, active compounds read low 1.01 | locus YER016W, strain bim1, active compounds read low 1.03 | locus YER110C, active compounds read low 1.01 | locus YER111C, strain swi4, active compounds read low 1.01 | locus YER155C, strain BEM2 (second series), active compounds read low 1.02 | locus YER155C, strain BEM2, active compounds read low 1.01 | locus YER167W, strain BCK2, active compounds read low 1.01 | locus YFR010W, strain ubp6, active compounds read low 1.01 | locus YGL078C, strain dbp3, active compounds read low 0.998 | locus YGL086W, strain mad1, active compounds read low 0.991 | locus YGL167C, strain pmr1, active compounds read low 1.02 | locus YGL173C, strain kem1, active compounds read low 1.01 | locus YGL227W, strain vid30, active compounds read low 1.02 | locus YGL240W, strain doc1, active compounds read low 1.02 | locus YGL248W, strain PDE1, active compounds read low 1 | locus YGL253W, strain hxk2, active compounds read low 1.02 | locus YGR078C, strain PAC10, active compounds read low 1.02 | locus YGR135W, strain pre9, active compounds read low 1.01 | locus YGR229C, strain SMI1, active compounds read low 1 | locus YGR252W, strain gcn5, active compounds read low 0.939 | locus YHR027C, strain rpn1, active compounds read low 1.02 | locus YHR030C, strain SLT2, active compounds read low 1.01 and 0.989 | locus YHR079C, strain IRE1 (second series), active compounds read low 1.01 | locus YHR079C, strain IRE1, active compounds read low 0.965 | locus YHR094C, strain hxt1, active compounds read low 1.01 | locus YHR129C, strain ARP1, active compounds read low 1.01 | locus YHR142W, strain chs7, active compounds read low 1.02 | locus YHR200W, strain rpn10, active compounds read low 1.02 | locus YIL066C, strain RNR3, active compounds read low 1.01 | locus YIL073C, strain SPO22, active compounds read low 1.01 | locus YIL125W, strain kgd1, active compounds read low 1.01 | locus YIR030C, strain dcg1, active compounds read low 1.02 | locus YJL092W, strain hpr5, active compounds read low 1.02 | locus YJL095W, strain BCK1 (second series), active compounds read low 1.02 | locus YJL095W, strain BCK1, active compounds read low 1.01 and 0.989 | locus YJL115W, strain asf1, active compounds read low 1.01 | locus YJL129C, strain trk1, active compounds read low 0.994 | locus YJL134W, strain LCB3, active compounds read low 1.01 | locus YJL154C, strain vps35, active compounds read low 1.02 | locus YJL164C, strain tpk1, active compounds read low 1.02 | locus YJL166W, strain qcr8, active compounds read low 1.03 | locus YJL168C, strain set2, active compounds read low 1 | locus YJL187C, strain SWE1 (second series), active compounds read low 1.01 | locus YJL187C, strain SWE1, active compounds read low 1.02 | locus YJR043C, strain POL32, active compounds read low 1.02 | locus YJR066W, strain TOR1, active compounds read low 0.933
active: locus YHR013C, strain ard1, active compounds read low 1.22 [resistant]
